# Laboratory results: PMC7862700, “An all-to-all approach to the identification of sequence-specific readers for epigenetic DNA modifications on cytosine”
# Assays:
# Assay in all cases: DAPPL (digital affinity profiling via proximity ligation, sequencing); 10 mM Tris-HCl pH 7.5, 50 mM NaCl, 1 mM DTT, 4% glycerol, room temperature, 30 min; GST-TFs on glutathione beads, 16-mer random dsDNA library, 0.1% formaldehyde crosslink after washing; high values mean tight binding
# FLI1 = target: T1, FLI1 (Homo sapiens, UniProt Q01543 1-452); conditions: protein: recombinant; tags: N-terminal GST; dsDNA, one strand shown
# T1 sequence: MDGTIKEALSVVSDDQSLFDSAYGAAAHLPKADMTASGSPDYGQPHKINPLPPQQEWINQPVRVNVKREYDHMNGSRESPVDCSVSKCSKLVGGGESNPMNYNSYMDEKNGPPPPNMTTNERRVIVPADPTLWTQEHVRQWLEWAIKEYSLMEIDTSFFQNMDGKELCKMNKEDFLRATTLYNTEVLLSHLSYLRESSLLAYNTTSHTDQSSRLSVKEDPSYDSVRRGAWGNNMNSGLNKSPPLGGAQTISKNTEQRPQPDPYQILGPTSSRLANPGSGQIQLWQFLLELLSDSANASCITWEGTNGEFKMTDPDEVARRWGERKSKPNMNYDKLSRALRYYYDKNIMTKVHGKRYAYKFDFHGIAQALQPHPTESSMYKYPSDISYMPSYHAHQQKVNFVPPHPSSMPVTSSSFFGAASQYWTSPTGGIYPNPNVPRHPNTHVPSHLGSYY
# In short: (§1)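 Human transcription factors fused to GST were expressed in yeast, captured on glutathione beads, given DNA barcodes and pooled with a GST-only negative control. Pools were incubated with 200 nmole of a 16-mer random double-stranded DNA library in Tris/NaCl/DTT/glycerol buffer at room temperature for 30 min. They were then washed, crosslinked with 0.1% formaldehyde, proximity-ligated (BsaI/T4 ligase, 1 h, 37 °C), PCR-amplified and sequenced on an Illumina NextSeq500. Binding signal is each 6-mer's read frequency for a factor divided by its frequency for the GST control.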
# ELK1 = target: T2, ELK1 (Homo sapiens, UniProt P19419 1-428); conditions: protein: recombinant; tags: N-terminal GST; dsDNA, one strand shown
# T2 sequence: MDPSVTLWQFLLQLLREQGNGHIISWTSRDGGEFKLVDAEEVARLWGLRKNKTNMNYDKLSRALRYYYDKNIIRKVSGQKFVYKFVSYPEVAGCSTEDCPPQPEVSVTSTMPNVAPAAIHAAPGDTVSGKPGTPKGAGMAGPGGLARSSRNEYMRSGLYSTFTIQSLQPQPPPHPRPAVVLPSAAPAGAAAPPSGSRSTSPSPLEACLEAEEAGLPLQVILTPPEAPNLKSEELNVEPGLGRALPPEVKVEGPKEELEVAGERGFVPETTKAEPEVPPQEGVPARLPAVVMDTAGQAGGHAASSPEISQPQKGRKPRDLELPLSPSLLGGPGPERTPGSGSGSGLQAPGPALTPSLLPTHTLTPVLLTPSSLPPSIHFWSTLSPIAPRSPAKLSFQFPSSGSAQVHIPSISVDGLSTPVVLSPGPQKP
# In short: as §1
# GABPA = target: T3, GABPA (Homo sapiens, UniProt Q06546 1-454); conditions: protein: recombinant; tags: N-terminal GST; dsDNA, one strand shown
# T3 sequence: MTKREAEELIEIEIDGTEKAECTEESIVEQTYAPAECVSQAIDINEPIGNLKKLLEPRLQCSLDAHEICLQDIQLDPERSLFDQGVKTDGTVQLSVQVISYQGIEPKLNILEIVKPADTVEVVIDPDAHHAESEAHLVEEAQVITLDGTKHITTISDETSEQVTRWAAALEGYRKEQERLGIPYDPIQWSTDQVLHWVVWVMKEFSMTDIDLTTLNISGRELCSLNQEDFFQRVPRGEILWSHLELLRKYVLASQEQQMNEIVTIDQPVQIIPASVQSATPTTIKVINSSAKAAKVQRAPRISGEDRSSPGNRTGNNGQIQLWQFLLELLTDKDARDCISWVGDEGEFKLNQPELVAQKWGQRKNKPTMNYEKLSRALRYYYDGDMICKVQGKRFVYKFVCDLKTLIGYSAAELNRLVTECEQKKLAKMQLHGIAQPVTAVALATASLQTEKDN
# In short: as §1
# ERG = target: T4, ERG (Homo sapiens, UniProt P11308 1-479); conditions: protein: recombinant; tags: N-terminal GST; dsDNA, one strand shown
# T4 sequence: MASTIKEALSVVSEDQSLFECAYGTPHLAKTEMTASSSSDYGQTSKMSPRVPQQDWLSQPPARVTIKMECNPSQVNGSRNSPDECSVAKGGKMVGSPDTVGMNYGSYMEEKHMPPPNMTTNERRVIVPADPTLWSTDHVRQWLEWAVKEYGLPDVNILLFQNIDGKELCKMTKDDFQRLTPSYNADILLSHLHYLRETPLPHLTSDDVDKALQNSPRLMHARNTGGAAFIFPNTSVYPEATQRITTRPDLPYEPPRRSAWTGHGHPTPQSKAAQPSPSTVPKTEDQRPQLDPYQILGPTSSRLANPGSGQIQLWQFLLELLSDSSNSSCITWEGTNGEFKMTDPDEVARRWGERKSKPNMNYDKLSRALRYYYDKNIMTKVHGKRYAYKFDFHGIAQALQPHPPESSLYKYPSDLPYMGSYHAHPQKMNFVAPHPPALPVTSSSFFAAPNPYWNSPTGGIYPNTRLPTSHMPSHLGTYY
# In short: as §1
# ELF1 = ELF1 (Homo sapiens, UniProt P32519 1-619); conditions: protein: recombinant; tags: N-terminal GST; dsDNA, one strand shown
# Sequence of ELF1 (P32519 whole entry): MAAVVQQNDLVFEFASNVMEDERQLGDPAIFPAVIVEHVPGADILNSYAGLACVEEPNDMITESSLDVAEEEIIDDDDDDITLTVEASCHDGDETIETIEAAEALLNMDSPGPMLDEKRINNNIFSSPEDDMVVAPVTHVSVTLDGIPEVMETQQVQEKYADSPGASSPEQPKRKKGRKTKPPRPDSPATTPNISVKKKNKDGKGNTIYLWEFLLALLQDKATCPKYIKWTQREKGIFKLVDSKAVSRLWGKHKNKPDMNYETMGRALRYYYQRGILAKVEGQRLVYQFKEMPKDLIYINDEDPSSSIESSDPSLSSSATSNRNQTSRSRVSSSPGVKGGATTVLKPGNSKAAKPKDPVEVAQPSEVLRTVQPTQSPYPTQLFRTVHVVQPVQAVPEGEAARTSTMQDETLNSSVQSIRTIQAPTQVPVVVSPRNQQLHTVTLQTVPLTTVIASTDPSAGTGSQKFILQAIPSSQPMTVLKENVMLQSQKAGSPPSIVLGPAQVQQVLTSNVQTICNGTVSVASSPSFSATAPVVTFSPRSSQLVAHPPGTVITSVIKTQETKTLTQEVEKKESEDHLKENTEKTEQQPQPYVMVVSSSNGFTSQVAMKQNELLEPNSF
# In short: as §1
# EHF = target: T5, EHF (Homo sapiens, UniProt Q9NZC4 1-300); conditions: protein: recombinant; tags: N-terminal GST; dsDNA, one strand shown
# T5 sequence: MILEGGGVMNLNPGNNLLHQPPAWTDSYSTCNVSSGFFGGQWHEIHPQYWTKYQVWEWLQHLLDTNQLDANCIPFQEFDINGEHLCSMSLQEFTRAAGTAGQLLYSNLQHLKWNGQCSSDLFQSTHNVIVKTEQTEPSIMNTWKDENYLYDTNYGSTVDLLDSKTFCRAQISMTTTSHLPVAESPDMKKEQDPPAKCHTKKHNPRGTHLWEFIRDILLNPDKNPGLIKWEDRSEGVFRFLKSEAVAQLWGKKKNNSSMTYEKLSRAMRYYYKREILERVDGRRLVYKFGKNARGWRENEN
# In short: as §1
# SPI1 = SPI1 (Homo sapiens, UniProt P17947 1-270); conditions: protein: recombinant; tags: N-terminal GST; dsDNA, one strand shown
# In short: as §1
# SPIB = SPIB (Homo sapiens, UniProt Q01892 1-262); conditions: protein: recombinant; tags: N-terminal GST; dsDNA, one strand shown
# Sequence of SPIB (Q01892 whole entry): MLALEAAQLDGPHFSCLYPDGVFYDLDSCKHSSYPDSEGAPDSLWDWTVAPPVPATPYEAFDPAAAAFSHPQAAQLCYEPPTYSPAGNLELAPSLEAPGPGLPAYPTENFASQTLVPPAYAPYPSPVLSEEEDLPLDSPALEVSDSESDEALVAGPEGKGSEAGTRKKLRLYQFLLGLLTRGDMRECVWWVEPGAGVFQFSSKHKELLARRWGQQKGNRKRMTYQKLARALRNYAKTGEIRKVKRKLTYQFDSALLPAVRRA
# In short: as §1
# ELK3 = target: T6, ELK3 (Homo sapiens, UniProt P41970 1-407); conditions: protein: recombinant; tags: N-terminal GST; dsDNA, one strand shown
# T6 sequence: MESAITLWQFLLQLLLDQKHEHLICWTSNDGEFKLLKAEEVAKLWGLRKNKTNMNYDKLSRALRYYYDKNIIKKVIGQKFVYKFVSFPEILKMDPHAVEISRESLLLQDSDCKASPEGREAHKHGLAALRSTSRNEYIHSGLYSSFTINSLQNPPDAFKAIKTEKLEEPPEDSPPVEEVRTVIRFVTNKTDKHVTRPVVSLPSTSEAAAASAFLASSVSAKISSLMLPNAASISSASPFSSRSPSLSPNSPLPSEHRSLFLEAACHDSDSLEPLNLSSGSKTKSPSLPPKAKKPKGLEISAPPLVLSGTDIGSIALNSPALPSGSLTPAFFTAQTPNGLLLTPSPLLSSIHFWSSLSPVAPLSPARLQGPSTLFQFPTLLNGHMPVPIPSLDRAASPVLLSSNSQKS
# In short: as §1
# FEV = target: T7, FEV (Homo sapiens, UniProt Q99581 1-238); conditions: protein: recombinant; tags: N-terminal GST; dsDNA, one strand shown
# T7 sequence: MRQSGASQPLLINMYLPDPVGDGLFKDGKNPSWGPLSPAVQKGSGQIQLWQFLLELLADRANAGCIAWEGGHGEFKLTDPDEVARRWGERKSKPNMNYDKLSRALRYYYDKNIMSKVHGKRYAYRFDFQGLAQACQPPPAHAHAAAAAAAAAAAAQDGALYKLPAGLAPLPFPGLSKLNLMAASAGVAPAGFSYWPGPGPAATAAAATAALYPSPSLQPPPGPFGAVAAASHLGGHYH
# In short: as §1
# ETV5 = ETV5 (Homo sapiens, UniProt P41161 1-510); conditions: protein: recombinant; tags: N-terminal GST; dsDNA, one strand shown
# Sequence of ETV5 (P41161 whole entry): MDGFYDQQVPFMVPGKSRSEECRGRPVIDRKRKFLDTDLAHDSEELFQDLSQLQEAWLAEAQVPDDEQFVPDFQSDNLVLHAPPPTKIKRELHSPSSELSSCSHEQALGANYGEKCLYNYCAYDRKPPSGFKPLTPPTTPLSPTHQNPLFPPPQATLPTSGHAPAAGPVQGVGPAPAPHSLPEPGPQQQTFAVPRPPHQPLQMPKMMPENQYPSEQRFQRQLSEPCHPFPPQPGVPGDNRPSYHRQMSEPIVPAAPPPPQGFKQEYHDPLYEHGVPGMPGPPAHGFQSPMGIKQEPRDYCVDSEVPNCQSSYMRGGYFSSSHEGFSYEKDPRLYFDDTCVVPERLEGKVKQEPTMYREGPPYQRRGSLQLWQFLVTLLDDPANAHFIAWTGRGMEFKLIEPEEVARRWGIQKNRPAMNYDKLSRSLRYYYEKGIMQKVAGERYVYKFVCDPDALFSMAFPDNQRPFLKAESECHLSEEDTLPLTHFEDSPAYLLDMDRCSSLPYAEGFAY
# In short: as §1
# HSF1 = HSF1 (Homo sapiens, UniProt Q00613 1-529); conditions: protein: recombinant; tags: N-terminal GST; chain copies: 3; dsDNA, one strand shown
# Sequence of HSF1 (Q00613 whole entry): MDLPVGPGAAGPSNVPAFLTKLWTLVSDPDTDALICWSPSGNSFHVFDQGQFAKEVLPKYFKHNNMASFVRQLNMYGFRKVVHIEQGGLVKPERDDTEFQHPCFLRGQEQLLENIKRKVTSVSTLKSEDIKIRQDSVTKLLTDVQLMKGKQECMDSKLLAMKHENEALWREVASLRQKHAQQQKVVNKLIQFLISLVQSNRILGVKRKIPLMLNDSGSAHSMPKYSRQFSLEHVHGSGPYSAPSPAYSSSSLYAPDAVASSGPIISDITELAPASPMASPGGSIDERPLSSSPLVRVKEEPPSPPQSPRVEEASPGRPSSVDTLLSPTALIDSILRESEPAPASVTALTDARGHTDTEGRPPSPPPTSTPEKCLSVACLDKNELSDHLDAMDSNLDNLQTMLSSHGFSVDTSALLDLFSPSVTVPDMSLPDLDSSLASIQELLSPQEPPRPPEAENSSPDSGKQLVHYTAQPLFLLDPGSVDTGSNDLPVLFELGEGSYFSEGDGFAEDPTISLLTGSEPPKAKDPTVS
# In short: as §1
# SPIC = target: T8, SPIC (Homo sapiens, UniProt Q8N5J4 1-248); conditions: protein: recombinant; tags: N-terminal GST; dsDNA, one strand shown
# T8 sequence: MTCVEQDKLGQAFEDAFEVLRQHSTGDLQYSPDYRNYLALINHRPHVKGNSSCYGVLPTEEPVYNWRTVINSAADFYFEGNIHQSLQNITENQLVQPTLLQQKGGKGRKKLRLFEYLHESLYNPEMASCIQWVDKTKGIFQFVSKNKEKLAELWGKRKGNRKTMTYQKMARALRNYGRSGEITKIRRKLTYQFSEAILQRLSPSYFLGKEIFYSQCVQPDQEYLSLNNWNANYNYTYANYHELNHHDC
# In short: as §1
# ELF4 = ELF4 (Homo sapiens, UniProt Q99607 1-663); conditions: protein: recombinant; tags: N-terminal GST; dsDNA, one strand shown
# Sequence of ELF4 (Q99607 whole entry): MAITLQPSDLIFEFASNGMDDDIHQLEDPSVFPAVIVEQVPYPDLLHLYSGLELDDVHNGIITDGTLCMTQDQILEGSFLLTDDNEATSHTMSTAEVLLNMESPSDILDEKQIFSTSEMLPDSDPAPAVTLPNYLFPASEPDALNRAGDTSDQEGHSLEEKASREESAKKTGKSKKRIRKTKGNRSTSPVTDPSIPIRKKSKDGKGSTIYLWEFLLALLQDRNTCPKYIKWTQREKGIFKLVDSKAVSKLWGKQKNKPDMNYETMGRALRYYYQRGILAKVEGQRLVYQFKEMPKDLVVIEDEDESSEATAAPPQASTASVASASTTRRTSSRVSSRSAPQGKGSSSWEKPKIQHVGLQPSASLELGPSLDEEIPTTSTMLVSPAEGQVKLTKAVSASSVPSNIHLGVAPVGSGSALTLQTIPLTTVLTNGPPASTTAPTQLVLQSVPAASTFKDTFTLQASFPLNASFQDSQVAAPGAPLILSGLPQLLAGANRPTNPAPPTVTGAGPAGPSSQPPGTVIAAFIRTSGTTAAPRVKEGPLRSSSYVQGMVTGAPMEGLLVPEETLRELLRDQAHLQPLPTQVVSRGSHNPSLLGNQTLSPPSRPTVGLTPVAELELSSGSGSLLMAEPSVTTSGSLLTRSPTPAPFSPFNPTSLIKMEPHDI
# In short: as §1
# ELK4 = target: T9, ELK4 (Homo sapiens, UniProt P28324-2 1-405); conditions: protein: recombinant; tags: N-terminal GST; dsDNA, one strand shown
# T9 sequence: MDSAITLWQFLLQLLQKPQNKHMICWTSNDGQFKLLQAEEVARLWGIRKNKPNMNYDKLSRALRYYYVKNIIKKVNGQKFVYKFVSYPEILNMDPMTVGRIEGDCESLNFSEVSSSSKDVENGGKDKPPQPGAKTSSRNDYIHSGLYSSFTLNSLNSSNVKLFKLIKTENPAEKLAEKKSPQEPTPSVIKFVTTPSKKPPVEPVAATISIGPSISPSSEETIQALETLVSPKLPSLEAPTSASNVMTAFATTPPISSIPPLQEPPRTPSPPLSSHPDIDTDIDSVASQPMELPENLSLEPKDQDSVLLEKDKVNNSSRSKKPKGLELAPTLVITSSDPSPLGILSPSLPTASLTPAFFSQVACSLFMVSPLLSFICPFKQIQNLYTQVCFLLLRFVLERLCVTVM
# In short: as §1
# ETV2 = target: T10, ETV2 (Homo sapiens, UniProt O00321 1-342); conditions: protein: recombinant; tags: N-terminal GST; dsDNA, one strand shown
# T10 sequence: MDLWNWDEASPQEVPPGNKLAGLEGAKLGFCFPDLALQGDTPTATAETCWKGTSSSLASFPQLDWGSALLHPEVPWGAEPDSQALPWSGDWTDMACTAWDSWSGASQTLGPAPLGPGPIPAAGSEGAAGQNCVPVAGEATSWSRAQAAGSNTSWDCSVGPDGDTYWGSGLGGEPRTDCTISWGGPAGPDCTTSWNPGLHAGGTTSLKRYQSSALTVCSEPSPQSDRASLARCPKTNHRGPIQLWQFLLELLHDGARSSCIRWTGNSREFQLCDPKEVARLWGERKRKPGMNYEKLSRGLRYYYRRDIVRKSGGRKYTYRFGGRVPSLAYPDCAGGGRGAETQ
# In short: as §1
# ELF3 = target: T11, ELF3 (Homo sapiens, UniProt P78545 1-371); conditions: protein: recombinant; tags: N-terminal GST; dsDNA, one strand shown
# T11 sequence: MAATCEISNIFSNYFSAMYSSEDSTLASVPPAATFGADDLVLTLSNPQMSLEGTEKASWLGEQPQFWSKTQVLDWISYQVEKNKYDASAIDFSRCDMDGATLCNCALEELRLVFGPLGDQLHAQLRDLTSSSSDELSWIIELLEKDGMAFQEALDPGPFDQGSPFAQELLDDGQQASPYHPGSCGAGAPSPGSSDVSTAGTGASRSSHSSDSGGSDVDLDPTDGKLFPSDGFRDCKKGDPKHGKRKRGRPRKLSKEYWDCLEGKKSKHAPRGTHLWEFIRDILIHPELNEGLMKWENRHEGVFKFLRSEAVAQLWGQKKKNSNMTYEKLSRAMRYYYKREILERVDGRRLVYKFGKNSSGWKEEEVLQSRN
# In short: as §1
# CRX = CRX (Homo sapiens, UniProt O43186 1-299); conditions: protein: recombinant; tags: N-terminal GST; dsDNA, one strand shown
# Sequence of CRX (O43186 whole entry): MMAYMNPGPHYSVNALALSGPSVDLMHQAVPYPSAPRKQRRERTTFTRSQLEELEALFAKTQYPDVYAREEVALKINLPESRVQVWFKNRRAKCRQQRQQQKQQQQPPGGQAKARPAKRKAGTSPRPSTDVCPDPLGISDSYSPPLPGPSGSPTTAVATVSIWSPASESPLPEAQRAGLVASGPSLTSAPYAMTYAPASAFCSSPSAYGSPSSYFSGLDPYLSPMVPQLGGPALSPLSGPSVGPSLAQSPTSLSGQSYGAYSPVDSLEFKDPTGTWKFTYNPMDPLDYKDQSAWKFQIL
# In short: as §1
# ETV1 = ETV1 (Homo sapiens, UniProt P50549 1-477); conditions: protein: recombinant; tags: N-terminal GST; dsDNA, one strand shown
# Sequence of ETV1 (P50549 whole entry): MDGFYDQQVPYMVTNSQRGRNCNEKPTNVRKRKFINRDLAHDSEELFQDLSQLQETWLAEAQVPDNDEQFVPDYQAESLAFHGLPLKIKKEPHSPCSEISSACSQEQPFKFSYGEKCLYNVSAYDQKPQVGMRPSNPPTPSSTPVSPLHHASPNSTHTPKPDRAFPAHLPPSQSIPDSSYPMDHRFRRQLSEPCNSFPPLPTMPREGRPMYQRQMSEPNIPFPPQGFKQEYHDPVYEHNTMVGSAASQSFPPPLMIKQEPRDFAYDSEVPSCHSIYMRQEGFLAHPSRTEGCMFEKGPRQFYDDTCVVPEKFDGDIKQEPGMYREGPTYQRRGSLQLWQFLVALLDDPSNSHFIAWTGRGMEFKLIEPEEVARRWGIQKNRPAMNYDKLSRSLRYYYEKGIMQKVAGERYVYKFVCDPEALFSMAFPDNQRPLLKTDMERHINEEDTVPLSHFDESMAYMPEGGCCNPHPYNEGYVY
# In short: as §1
sequence,measurement,setting,value
AATGGC,binding signal,FLI1,"1.32 fold enrichment (6-mer frequency, TF over GST control)"
same,binding signal,ELK1,"1.33 fold enrichment (6-mer frequency, TF over GST control)"
same,binding signal,GABPA,"1.37 fold enrichment (6-mer frequency, TF over GST control)"
same,binding signal,ERG,"1.43 fold enrichment (6-mer frequency, TF over GST control)"
same,binding signal,ELF1,"1.39 fold enrichment (6-mer frequency, TF over GST control)"
same,binding signal,EHF,"1.5 fold enrichment (6-mer frequency, TF over GST control)"
same,binding signal,SPI1,"1.39 fold enrichment (6-mer frequency, TF over GST control)"
same,binding signal,SPIB,"1.37 fold enrichment (6-mer frequency, TF over GST control)"
same,binding signal,ELK3,"1.26 fold enrichment (6-mer frequency, TF over GST control)"
same,binding signal,FEV,"1.52 fold enrichment (6-mer frequency, TF over GST control)"
same,binding signal,ETV5,"1.42 fold enrichment (6-mer frequency, TF over GST control)"
same,binding signal,HSF1,"1.28 fold enrichment (6-mer frequency, TF over GST control)"
same,binding signal,SPIC,"1.61 fold enrichment (6-mer frequency, TF over GST control)"
same,binding signal,ELF4,"1.29 fold enrichment (6-mer frequency, TF over GST control)"
same,binding signal,ELK4,"1.52 fold enrichment (6-mer frequency, TF over GST control)"
same,binding signal,ETV2,"1.26 fold enrichment (6-mer frequency, TF over GST control)"
same,binding signal,ELF3,"1.55 fold enrichment (6-mer frequency, TF over GST control)"
same,binding signal,CRX,"1.26 fold enrichment (6-mer frequency, TF over GST control)"
same,binding signal,ETV1,"1.44 fold enrichment (6-mer frequency, TF over GST control)"
